In publication PMC10668032, “Altered binding affinity of SIX1-Q177R correlates with enhanced WNT5A and WNT pathway effector expression in Wilms tumor”:
The full ranking holds about 33,000 sequences; the median of “e-score” is about -0.05, and the highest 2% start at about 0.38. Shown is part of a subset that was picked to be rich in the highest values.

These sequences were tested against T1, SIX1-Q177R homeodomain (human, UniProt Q15475 108-198, Q177R) (assay: universal protein binding microarray; Universal all-10-mer PBM (8x60K, AMADID 030236), 300 nM GST-tagged protein, Alexa Fluor 488 anti-GST; buffer, salt, pH and temperature not stated (as in Berger); high values mean tight binding). Details: protein: ivt; tags: N-terminal GST; dsDNA, one strand shown.
T1 sequence: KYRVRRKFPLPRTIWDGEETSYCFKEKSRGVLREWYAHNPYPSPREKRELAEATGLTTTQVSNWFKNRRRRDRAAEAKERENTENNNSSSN
How it was run: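 Duplicate protein binding microarrays (universal 'all 10-mer', 8×60K format) were incubated with GST-tagged homeodomains at 300 nM final concentration. Binding was quantified as 8-mer E-scores with the Universal PBM Analysis Suite.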

Sequence	binding signal [E-score]
GGTTACAC	0.4536 ± 0.000905
GACGCCCC	0.182 ± 0.00373
AGGAGTAT	0.168 ± 0.0487
ACGGATCA	0.172 ± 0.0172
ACCCGCGT	0.229 ± 0.0104
AGTACACA	0.253 ± 0.0191
AAGCGTGT	0.378 ± 0.00665
CACTTCAA	0.265 ± 0.016
CACCTTAA	0.172 ± 0.0487
TAGTGTAA	0.408 ± 0.0318
CCACCCGG	0.201 ± 0.0191
AGATGACA	0.1652 ± 0.000311
CCGCGTCA	0.156 ± 0.0229
ACACATAA	0.18 ± 0.0275
TATTCTAA	0.213 ± 0.0183
CAGTACCG	0.185 ± 0.0235
AAACACAC	0.344 ± 0.0104
ACACCCGA	0.457 ± 0.00947
CACCTGGG	0.2794 ± 0.00115
ACTCCTGC	0.158 ± 0.00297
AATTTACA	0.182 ± 0.0161
CCCTTCTA	0.177 ± 0.0196

Sequence	binding signal [E-score]
AACCAGTG	0.183 ± 0.00569
GCGACCCC	0.212 ± 0.0261
GTGTAATA	0.451 ± 0.00861
CGTGTAGA	0.379 ± 0.0134
CGCGATAC	0.254 ± 0.0107
AAGGGTCG	0.188 ± 0.0266
CACCGCGA	0.238 ± 0.0133
CCACACGA	0.234 ± 0.0111
AGATACCT	0.179 ± 0.011
GAGACACC	0.462 ± 0.0147
ATGGGATC	0.185 ± 0.00496
AGCGTGTA	0.419 ± 0.0156
GGATCAGA	0.17 ± 0.0215
GAAGTGTA	0.368 ± 0.0537
CGGAACCC	0.234 ± 0.0277
TAGTTACA	0.249 ± 0.0533
ATACCACC	0.25 ± 0.00441
ATACCCGC	0.266 ± 0.0158
CACTGCCG	0.26 ± 0.0036
AAACACGC	0.336 ± 0.0161
AGTGTAAG	0.415 ± 0.026
GAACACGC	0.393 ± 0.0119

Sequence	binding signal [E-score]
ATGCACCC	0.19 ± 0.0233
GCACCCAA	0.154 ± 0.0464
CGGTGTTC	0.476 ± 0.00165
ACCCCTAC	0.294 ± 0.0164
CCCCCTTC	0.2098 ± 0.000417
GTGTATAA	0.376 ± 0.0114
CTCGATCC	0.201 ± 0.00608
ACGGGGTG	0.338 ± 0.0174
AGGTATCG	0.33 ± 0.00862
CGATCACG	0.173 ± 0.0459
ACACGTAG	0.325 ± 0.012
ATGGTATC	0.3344 ± 0.0022
ACACCATG	0.4696 ± 0.00232
CCCTCACG	0.165 ± 0.0328
GACGATAC	0.205 ± 0.0214
ATACACCA	0.47 ± 0.0019
GGTATATA	0.1906 ± 0.000509
CCCCGGTA	0.284 ± 0.00694
GTGTGAAC	0.362 ± 0.00749
AGTGTAAA	0.402 ± 0.0464
CCCGAACA	0.1699 ± 0.00103
ACAGCACC	0.1838 ± 0.000898

Sequence	binding signal [E-score]
CACCGCAA	0.284 ± 0.0454
ACACGCGG	0.402 ± 0.00628
CACGCCCC	0.29 ± 0.0136
CCAGCTGG	0.263 ± 0.0674
ACCCTTAC	0.158 ± 0.0125
CGTCCTAC	0.182 ± 0.018
CCGGGGTC	0.323 ± 0.0298
ACCCCTCG	0.3069 ± 0.00276
CGACCCCA	0.233 ± 0.0324
AGTGTGGC	0.193 ± 0.0161
GATCCCGA	0.203 ± 0.0172
GCACCGCC	0.265 ± 0.00467
ATACTCTC	0.158 ± 0.0315
GGATACAC	0.424 ± 0.00693
GTTCAGAA	0.18 ± 0.0199
AACAGTGT	0.323 ± 0.0244
GTGGACAC	0.419 ± 0.0259
CATAGCAC	0.195 ± 0.00827
GTAGTGTA	0.427 ± 0.00906
GAGTGTAC	0.419 ± 0.00767
ACCTAACA	0.203 ± 0.0209
